Compound activity deposited in PubChem by National Center for Advancing Translational Sciences (NCATS).
Sampled rows, rich in hits. Any-hit rate of the full collection: about 5%.
HCMV antiviral = inhibitors of human cytomegalovirus; HFF cells, HCMV-luciferase reporter, 72 h; stronger effect = lower value; activity change, negative = inhibition, % at 57.5 µM; hit rate 4.5% among 410,000; AID 1259415; in the data active means activity change below about -60%; inconclusive means no clear call, values can overlap the other calls; inactive means above about -39%
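Luciferase read-out from HCMV-luciferase-infected HFFs (MOI 1 PFU/cell) 72 h post infection at 37C; compounds added after 16 h cell attachment; activity normalized between buffer-only basal and Salinomycin (10uM) inhibitor controls.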
Vaccinia mCherry = inhibitors of vaccinia virus infection (mCherry reporter signal) | Vaccinia virus mCherry reporter infection, fluorescence | hit rate 0.63% among 310,000 | Potency, µM (titrated, usually from 36.5 µM), inactives show top-dose activity change, negative = inhibition, usual class: inhibitors; calls by dose curve; tested in A549 cells; further: potency means the concentration at half of the fitted maximal effect; nearly all actives have a fitted effect of over 35% in size
VACV Venus inh = vaccinia inhibition (Venus reporter). AID 720580. Potency, µM (highest dose often 36.5 µM), without a hit: at the top dose activity change, negative = inhibition, actives largely listed as inhibitors. Vaccinia virus Venus reporter expression, fluorescence. hit rate 0.46% among 330,000; calls by dose curve; tested in A549 cells; further: potency means the concentration at half of the fitted maximal effect; nearly all actives have a fitted effect of over 30% in size
LmPK inh = LmPK (Leishmania mexicana) enzyme inhibition; Q27686; purified LmPK, Kinase-Glo ATP luminescence, 1 h; Potency, µM (series often up to 57.5 µM), inactives show at the highest dose activity change, negative = inhibition, most hits filed as inhibitors; hit rate 0.37% among 290,000; further: potency means the concentration at half of the fitted maximal effect
Target sequence (Q27686 whole entry, looked up): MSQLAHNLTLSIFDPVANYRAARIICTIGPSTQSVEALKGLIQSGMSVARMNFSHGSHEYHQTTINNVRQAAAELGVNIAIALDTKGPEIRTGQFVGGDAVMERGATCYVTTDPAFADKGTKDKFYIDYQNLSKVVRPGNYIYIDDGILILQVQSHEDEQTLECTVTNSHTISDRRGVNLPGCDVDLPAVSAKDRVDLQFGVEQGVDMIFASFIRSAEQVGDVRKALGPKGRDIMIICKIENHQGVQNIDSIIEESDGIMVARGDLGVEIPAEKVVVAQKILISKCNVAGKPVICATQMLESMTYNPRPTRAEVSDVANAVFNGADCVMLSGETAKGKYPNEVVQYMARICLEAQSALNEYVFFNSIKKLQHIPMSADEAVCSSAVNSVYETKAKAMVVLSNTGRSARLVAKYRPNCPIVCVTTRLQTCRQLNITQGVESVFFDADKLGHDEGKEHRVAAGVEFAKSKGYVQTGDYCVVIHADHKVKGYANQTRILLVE
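qHTS format; LmPK 0.1 nM; substrates PEP 0.5 mM and ADP 0.1 mM. One-hour room-temperature incubation, then coupled luciferase luminescence; 0.5 nM enzyme wells mark activation.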
TbPYK inhibitor = inhibitors of Trypanosoma brucei pyruvate kinase | Q57TT1 | TbPYK enzyme, Kinase-Glo Plus ATP luminescence, 45 min | Potency, µM (titrated, usually from 76.8 µM), inactives show top-dose activity, negative = inhibition, hits mostly inhibitors | hit rate 0.12% among 410,000 | AID 624173; further: potency means the concentration at half of the fitted maximal effect; nearly all actives have a fitted effect of over 50% in size
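In this concentration-response screen, enzyme-free wells defined baseline while DMSO plates tracked drift. Each reaction combined TbPYK, substrate, compound and 130 uM ADP for 45 min at room temperature. Kinase-Glo Plus luminescence gave the signal.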
* marks the source's active call; other numbers are inactive results; i = inactive; ? = inconclusive; . = not tested or not shown; ! = not confirmed by another sample; [ ] = another dose, or the depositor's remark. Unless noted, the call rests on the fitted dose curve; in most records, active means well fitted curve in the direction sought with a large enough effect; inconclusive means small, poorly fitted or top-dose-only effect, or another doubt; inactive means no such curve, though single readings can be large; an effect the other way counts as inactive or inconclusive. On the % scale 0 is the no-effect control and ±100 the full control effect.

SMILES	HCMV antiviral	Vaccinia mCherry	VACV Venus inh	LmPK inh	TbPYK inhibitor
Cc1cccc(N2CCN(C(=O)c3ccc4c(=O)[nH]c5c(C(=O)NC6CCCC6)sc(=S)n5c4c3)CC2)c1C	-9	.	.	.	.
C#CCOCCOCCOCCNc1nc(N2CCN(C(=O)CCCCCCCCCCNC(=O)[C@H](CCCCN)n3cc(C)nn3)CC2)nc(N2CCN(C(=O)CCCCCCCCCCNC(=O)[C@@H]([C@H](C)O)n3cc(C)nn3)CC2)n1	.	?	11µM*	.	-3%
Cc1ccc(C)c(NC(=O)CCn2nc(C)c3c(C)n(-c4ccccc4)nc3c2=O)c1	2	-14%	-14%	.	-1%
NC(=O)c1cc2ccc(O)cc2oc1=Nc1ccccc1	-82*	-12%	-13%	1%	-30%
Clc1ccc(-n2ncc3c(N4CCCCCC4)ncnc32)cc1	-79*	i	-8%	-6%	0%
CC1(C)N=C(N)N=C(N)N1c1cc(Cl)ccc1Cl	-5	i	-15%	.	-5%
Cc1ccn2c(c1)nc(=O)c1cc(S(=O)(=O)N3CCCCC3)c(Cl)cc12	1	0%	4%	.	2%
CCOc1ccccc1NC(=O)NC1Cc2ccccc2C1	.	.	.	-2%	1%
CCc1c(C)sc2c1CCN(Cc1ccc(F)cc1)C2c1ccccc1 (stereo not given)	-98*	-18%	-9%	.	1%
COc1ccc(OCC2NCCc3cc(OC)c(OC)cc32)cc1 (stereo not given)	-31	.	.	7%	6%
O=C(CSc1ncn[nH]1)Nc1ccc([N+](=O)[O-])cc1Br	-65*	-3%	-28%	-1%	3%
Cc1cc(-c2ccccc2)n(-c2cc(N/N=C/c3ccccc3O)ncn2)n1	-96*	?	?	-2%	-11%
Clc1ccccc1CN1CCN(/N=C/C=C\c2ccco2)CC1	-22	-2%	3%	4%	-8%
CC(C)C(NC(=O)c1ccco1)C(=O)OCC(=O)c1ccccc1 (stereo not given)	-32	.	.	-11%	7%
COc1ccc2c(c1)c1ncn(Cc3ccco3)c(=O)c1n2C	-81*	?	-30%	-1%	1%
CCCCCn1c(=N)c(S(=O)(=O)c2ccc(Br)cc2)cc2c(=O)n3cccc(C)c3nc21	0	i	-6%	9%	1%
Cc1ccc(C(=O)Cn2nnc3ccccc32)cc1C	40	-17%	-10%	0%	2%
COc1ccc(/C=C/c2nc3ccccc3n2Cc2ccccc2OC)cc1	-98*	-4%	-12%	-7%	3%
COc1ccccc1CNC(=O)CS(=O)Cc1nc(-c2ccc(OC)c(OC)c2)oc1C (stereo not given)	13	-5%	-8%	-2%	-4%
CCCCNC(=O)C[C@@H]1C[C@@]2(C(=O)OCC)CCCC=C2N(CCc2ccc(OC)c(OC)c2)C1=O	-1	8%	-3%	.	.
O=C1Nc2ccc(Br)cc2C1=Nc1cccnc1	-8	-22%	-12%	0%	-1%
CCOC(=O)c1c(C)nc2sc(C(N)=O)c(N)c2c1-c1ccccc1	-62*	.	?	-5%	8%
Oc1ccc(/C=N/Nc2nc(N3CCCCCC3)nc(N3CCCCCC3)n2)c(O)c1	-89*	?	-9%	2%	-6%
O=C(Nc1ccc(S(=O)(=O)N2CCOCC2)cc1)c1cc(-c2cc(Cl)ccc2O)n[nH]1	-65*	.	.	1%	-23%
COc1ccc(-n2c(/C=C/c3ccc4c(c3)OCO4)nc3ccccc3c2=O)cc1	-84*	i	-17%	1%	-26%
SMILES	HCMV antiviral	Vaccinia mCherry	VACV Venus inh	LmPK inh	TbPYK inhibitor
Cc1cc(C)cc(NS(=O)(=O)c2ccc3[nH]cc(C(=O)NCc4ccco4)c(=O)c3c2)c1	-73*!	10µM*	11µM*	2%	0%
CCN(CC(=O)NC(=O)NCc1ccccc1)CC(=O)Nc1cc(Cl)ccc1C	48	.	.	.	3%
Cc1nc([N+](=O)[O-])c(Br)n1CC(=O)c1ccc(Br)cc1	-16	.	.	8%	-2%
CCOC(=O)CN1C(=O)N[C@@H](c2ccccc2)[C@H](C(=O)OC)[C@H]1C	.	.	.	-3%[11.5 µM]	.
C#CCOCCOCCOCCNc1nc(N2CCN(C(=O)CCCCCCCCCCNC(=O)[C@H](CCCCN)n3cc(CCO)nn3)CC2)nc(N2CCN(C(=O)CCCCCCCCCCNC(=O)[C@H](CCCCN)n3cc(CCCC(=O)O)nn3)CC2)n1	-8	i	-27%	.	0%
CC[C@]1(C(=O)OC)[C@H]2C(=O)N(Cc3ccccc3)C(=O)[C@H]2[C@H]2CN(C)C(=NC)N21	.	-14%	-1%	.	-1%
Cc1ccc(C2c3[nH]c4ccccc4c3CCN2C(=O)CCC2CCCC2)cc1 (stereo not given)	-93*	-8%	0%	.	-5%
CCC(=O)Nc1nc2ccccc2n1Cc1ccc(Cl)cc1	-76*	.	.	3%	-3%
COc1ccc2c(c1)CCc1c(C(=O)Nc3c(C)nn(Cc4c(Cl)cccc4Cl)c3C)noc1-2	-92*	-15%	-14%	.	-8%
CN(C)CCNC(=O)c1ccc(-n2c(-c3ccccc3)cc3c2CCCC3)cc1	-92*	-18%	-25%	.	-1%
O=C1C(c2ccc(C(F)(F)F)cc2)=C(Nc2ccc(Cl)cc2)c2ccccc21	7	?	?	.	2%
CSCCC(NC(=O)c1ccco1)C(=O)OC(C)C(=O)NC(=O)NC1CCCCC1 (stereo not given)	-12	.	.	2%	8%
O=C(CSc1ncnc2c1cnn2-c1ccccc1)NCC1CCCO1 (stereo not given)	-39	-18%	-26%	.	-5%
CC(=O)c1ccc2c(c1)CC1(C2)Cc2cc3c(cc2C1)C(=O)CC3 (stereo not given)	-36	?	?	.	-1%
CC(C)SCC(=O)Nc1ncc2c(n1)-c1ccccc1CC2	-64*	-28%	-11%	2%	-20%
N#CCCn1cc(C(=O)Nc2ccc([N+](=O)[O-])cc2)c(-c2ccc3c(c2)OCCO3)n1	-67*	-4%	-7%	4%	2%
N#Cc1ccc(OCC(=O)N2CCN(S(=O)(=O)c3ccc(Cl)s3)CC2)cc1	-61*	.	.	.	2%
COc1cccc(OC)c1C1=NCC(=O)Nc2c1oc1ccc(Br)cc21	-95*	?	?	-1%	-6%
Cc1nc(NC(=O)c2ccco2)sc1-c1csc(Nc2ccc(Cl)cc2)n1	?	7.9µM*	?	-6%	5%
Cc1nc(N)nc(N)c1/C=C/C(C)(C)c1ccc(Cl)cc1	-109*	?	3.5µM*	1%	4%
O=C(O)c1cc2c(N3CCC(Cc4ccccc4)CC3)ncnc2s1	-27	-25%	-5%	5%	1%
Cc1cccc(-n2cnc3cc(C(=O)NCC4CCCO4)ccc32)c1 (stereo not given)	-2	?	-24%	.	-2%
COCCCNc1ccn2nc(-c3cccc(OCc4ccccc4)c3)cc2n1	56	-25%	-17%	.	0%
